The text below walks through data of PubChem BioAssay (Tox21).

Each structure is given as a SMILES string. Records with an inconclusive call do not appear. Values without a mark were called inactive. Activity calls are given as the source filed them. Unless noted, calls come from the whole dose curve; as a rule, active = well fitted curve in the direction sought with a large enough effect in the repeat runs; inconclusive = weak or mixed curves; inactive = no such curve, though single readings can be large; an effect the other way counts as inactive or inconclusive.

Experiment [1] is described as follows: qHTS assay to identify small molecule antagonists of the thyroid receptor (TR) signaling pathway (AID 743065). Note: series mostly up to about 70 µM; nearly all actives have a fitted effect of over 55% in size. The essentials: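 GH3.TRE-Luc rat pituitary cells carrying two TR response elements driving luciferase were plated for 4 h, given compound plus 1 nM T3 (final), and incubated 23.5 h at 37 C. ONE-Glo luminescence measured reporter inhibition; CellTiter-Fluor fluorescence tracked cytotoxicity.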
For orientation: qHTS replaces the single test concentration by a dilution series.

Experiment [2] deals with thyroid hormone receptor (rat, GH3 cells). Briefly: qHTS assay to identify small molecule agonists of the thyroid receptor (TR) signaling pathway (AID 743066; calls by dose curve).
Experiment [3] concerns the target Estrogen receptor (Homo sapiens) (UniProt P03372). Nature of the experiment: qHTS assay to identify small molecule antagonists of the estrogen receptor alpha (ER-alpha) signaling pathway (AID 743069; active = well fitted curve in the direction sought with a large enough effect in the signal ratio in the repeat runs, not every such curve was filed as active; the % refers to the signal ratio). The procedure, abridged:
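HEK293 cells stably carrying an ER-alpha-UAS-bla beta-lactamase reporter were pre-cultured overnight in 2% charcoal-stripped FBS medium. Test compounds in DMSO were added together with 17beta-estradiol for 18 hr at 37C. Read-out was fluorescence after 2 hr with LiveBLAzer B/G FRET substrate at room temperature.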

Experiment [4] in a line: qHTS assay to identify small molecule antagonists of the estrogen receptor alpha (ER-alpha) signaling pathway - cell viability counter screen (AID 743074; calls by dose curve; note: nearly all actives have a fitted effect of over 45% in size).
In experiment [5] the target is Estrogen receptor (Homo sapiens) (UniProt P03372). Briefly: qHTS assay to identify small molecule agonists of the estrogen receptor alpha (ER-alpha) signaling pathway (AID 743075; calls by dose curve).
For experiment [6] the target is unchanged. Briefly: qHTS assay to identify small molecule agonists of the estrogen receptor alpha (ER-alpha) signaling pathway using the BG1 cell line (AID 743079). Note: nearly all actives have a fitted effect of over 20% in size. Note: potency is the fitted concentration of half-maximal effect.
Experiment [7] in a line: qHTS assay to identify small molecule antagonists of the estrogen receptor alpha (ER-alpha) signaling pathway using the BG1 cell line (AID 743080; calls by dose curve;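 note: BG1 cells stimulated with 17beta-estradiol alongside compound; series mostly up to about 70 µM; nearly all actives have a fitted effect of over 25% in size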). The essentials:
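After 5 days in phenol-red-free 10% charcoal-stripped FBS medium, BG1-Luc-4E2 cells were seeded, left 24 h at 37 C, co-treated with compounds and 17beta-estradiol for 21.5 h, then assayed for viability and luciferase.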

Experiment [8] can be described thus: qHTS assay to identify small molecule antagonists of the estrogen receptor alpha (ER-alpha) signaling pathway using the BG1 cell line - cell viability counter screen (AID 743081).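 Note: compound given together with 17beta-estradiol as the ER stimulus; series mostly up to about 70 µM; nearly all actives have a fitted effect of over 45% in size.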
Experiment [9] addresses Aromatase (Homo sapiens) (UniProt P11511). Briefly: qHTS assay to identify aromatase inhibitors (AID 743083). Note: series mostly up to about 70 µM; nearly all actives have a fitted effect of over 55% in size.
The nature of experiment [10]: qHTS assay to identify aromatase inhibitors - cell viability counter screen (AID 743084).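 Note: cells stimulated with testosterone during compound exposure; nearly all actives have a fitted effect of over 55% in size.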
% is set by controls: 0 for no effect and ±100 for the full control effect.

Chain of Aromatase (Homo sapiens) (P11511 whole entry, looked up): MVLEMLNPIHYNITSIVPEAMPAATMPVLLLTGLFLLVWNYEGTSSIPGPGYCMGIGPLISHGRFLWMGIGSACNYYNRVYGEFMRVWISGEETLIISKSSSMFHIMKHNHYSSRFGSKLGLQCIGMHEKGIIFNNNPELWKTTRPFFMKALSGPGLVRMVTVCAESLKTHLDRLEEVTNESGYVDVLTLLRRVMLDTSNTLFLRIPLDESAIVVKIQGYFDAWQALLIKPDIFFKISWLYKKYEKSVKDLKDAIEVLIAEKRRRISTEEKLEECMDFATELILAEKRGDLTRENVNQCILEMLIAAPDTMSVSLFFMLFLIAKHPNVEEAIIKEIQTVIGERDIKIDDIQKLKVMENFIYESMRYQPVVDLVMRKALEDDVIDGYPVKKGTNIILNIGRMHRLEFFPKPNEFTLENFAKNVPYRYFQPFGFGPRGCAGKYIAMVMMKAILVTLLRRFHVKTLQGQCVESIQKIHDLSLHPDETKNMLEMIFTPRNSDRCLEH
Chain of Estrogen receptor (Homo sapiens) (P03372 whole entry, looked up): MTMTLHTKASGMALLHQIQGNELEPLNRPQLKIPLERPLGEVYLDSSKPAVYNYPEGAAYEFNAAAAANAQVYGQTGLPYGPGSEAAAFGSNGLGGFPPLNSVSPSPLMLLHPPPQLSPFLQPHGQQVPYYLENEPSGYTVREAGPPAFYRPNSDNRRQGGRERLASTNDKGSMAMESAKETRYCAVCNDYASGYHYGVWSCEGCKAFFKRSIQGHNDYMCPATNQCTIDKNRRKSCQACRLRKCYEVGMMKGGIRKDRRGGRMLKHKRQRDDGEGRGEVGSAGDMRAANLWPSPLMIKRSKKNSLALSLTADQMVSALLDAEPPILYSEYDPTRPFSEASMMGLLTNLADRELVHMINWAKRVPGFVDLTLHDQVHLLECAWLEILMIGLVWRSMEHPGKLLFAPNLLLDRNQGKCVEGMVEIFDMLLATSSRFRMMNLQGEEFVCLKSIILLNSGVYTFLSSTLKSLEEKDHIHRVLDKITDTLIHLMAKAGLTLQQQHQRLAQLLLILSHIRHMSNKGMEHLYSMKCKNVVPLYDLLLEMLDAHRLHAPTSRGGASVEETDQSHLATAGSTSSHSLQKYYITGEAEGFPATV

As to `NNC(=O)OCc1ccccc1`, the Potency entry in [1], in experiment [2], in [4], in experiment [5], in experiment [6] and in experiment [7] was “inactive” in each case. Further, the Potency entry in [9] is “inactive”. The outcome in experiment [3], in experiment [8] and in experiment [10] was inactive.

`Cc1ccc(O)c([N+](=O)[O-])c1`: the Potency result in [1], in experiment [2], in [4], in experiment [5], in experiment [6] and in [7] was “inactive” in each case. The Potency result in experiment [9] was “inactive”. Moreover, the call in [3], in experiment [8] and in experiment [10] was inactive.

Turning to `CCOC(=O)CC`, the Potency entry in experiment [1], in experiment [2], in experiment [4], in experiment [5], in [6] and in experiment [7] was “inactive” in each case. The Potency result in experiment [9] was “inactive”. Also, the outcome in [3], in experiment [8] and in [10] was inactive.

On to `Nc1ccc(C(=O)NCC(=O)O)cc1`, for which the Potency entry in [1], in experiment [2], in [4], in experiment [5], in experiment [6] and in experiment [7] was “inactive” in each case. Moreover, the Potency result in experiment [9] was “inactive”. In addition, the outcome in [3], in experiment [8] and in experiment [10] was inactive.

For the compound `CCCCCCCOC(C)=O`, the Potency result in [1], in experiment [2], in [4], in experiment [5], in [7] and in [9] was “inactive” each time. In addition, the outcome in experiment [3], in experiment [8] and in [10] was inactive. The Potency in experiment [6] is 48.6 µM (active).

In the case of `NS(=O)(=O)c1cc2c(cc1C(F)(F)F)NCNS2(=O)=O`, the Potency entry in experiment [1], in [2], in [4], in experiment [5], in [6] and in [7] was “inactive” in each case. Further, in experiment [9], the Potency entry is “inactive”. Also, the compound was classed as inactive in [3], in experiment [8] and in experiment [10].

Consider `COc1cnc(NS(=O)(=O)c2ccc(N)cc2)nc1`, for which the Potency result in experiment [1], in experiment [2], in experiment [4], in [5], in [6] and in [7] was “inactive” in each case. Moreover, the Potency result in experiment [9] was “inactive”. Also, the call in experiment [3], in experiment [8] and in experiment [10] was inactive.

As for `COC(=O)/C=C(\C)CCC=C(C)C`, the Potency result in experiment [1], in [2], in experiment [4], in [5], in experiment [6] and in experiment [7] was “inactive” each time. Further, the Potency entry in experiment [9] is “inactive”. Also, the result in experiment [3] and in [8] was inactive.

As to `CN(C)CCCN(C)C`, the activity, negative = inhibition in experiment [1] was 0.44% [at 8.44 µM]; in experiment [3] it was 3.46% [at 6.71 µM]; in experiment [9], 7.56% [at 8.47 µM]. The activation is -3.73% [at 8.08 µM] in [2], -1.03% [at 6.71 µM] in [5] and -6.84% [at 8.47 µM] in experiment [6]. The activity, negative = cytotoxicity in experiment [4] is 12.6% [at 6.72 µM]. Further, the activity change, negative = inhibition in experiment [7] is 2.33% [at 8.47 µM]. Also, the activity change, negative = cytotoxicity in experiment [8] was 12.4% [at 8.47 µM]; in [10], 2.06% [at 8.47 µM].

`Cc1ccc(N)nc1`: the Potency entry in experiment [1], in experiment [2], in experiment [4], in experiment [5], in experiment [6] and in experiment [7] was “inactive” each time. Also, the Potency entry in experiment [9] is “inactive”. Moreover, the compound was classed as inactive in experiment [3], in [8] and in [10].

For the compound `Cc1ccccc1C#N`, the Potency result in [1], in [2], in [4], in [5], in experiment [6] and in experiment [7] was “inactive” in each case. Further, in [9], the Potency result was “inactive”. Also, the compound was classed as inactive in [3], in experiment [8] and in experiment [10].

Turning to `CC(O)C(CO)C(C)O` (stereo not drawn), the Potency result in experiment [1], in experiment [2], in experiment [4], in [5], in [6] and in experiment [7] was “inactive” each time. The Potency result in [9] was “inactive”. Moreover, the outcome in [3], in [8] and in experiment [10] was inactive.

Take `COc1cc2nc(N3CCN(C(=O)C4CCCO4)CC3)nc(N)c2cc1OC` (stereo not drawn): the Potency result in experiment [1], in experiment [2], in [4], in [5], in [6] and in experiment [7] was “inactive” throughout. The Potency entry in experiment [9] is “inactive”. For the same compound, the outcome in [3], in experiment [8] and in experiment [10] was inactive.

In the case of `COC(=O)c1ccc(C(=O)O)cc1`, the Potency entry in experiment [1], in experiment [2], in [4], in experiment [5], in [6] and in experiment [7] was “inactive” in each case. Further, the Potency result in experiment [9] was “inactive”. Moreover, the compound was called inactive in experiment [3], in experiment [8] and in experiment [10].

Consider `CC(C)(C)C(=O)CC(=O)C(C)(C)C`, for which the Potency result in experiment [1], in [2], in [4], in experiment [5], in [6] and in [7] was “inactive” each time. Also, the Potency result in [9] is “inactive”. The compound was classed as inactive in [3], in [8] and in [10].

Regarding `CCC(=O)OCCOc1ccccc1`, the Potency entry in experiment [1], in experiment [2], in experiment [4], in experiment [5], in experiment [6] and in experiment [7] was “inactive” in each case. In experiment [9], the Potency entry was “inactive”. Moreover, the result in experiment [3], in experiment [8] and in experiment [10] was inactive.

Regarding `Cc1cc(C)c(N)c(Cl)c1`, the Potency entry in [1], in [2], in experiment [4], in [5], in experiment [6] and in experiment [7] was “inactive” each time. Further, the Potency result in experiment [9] is “inactive”. The result in experiment [3], in experiment [8] and in experiment [10] was inactive.

On to `OCCC(F)(F)C(F)(F)C(F)(F)C(F)(F)C(F)(F)C(F)(F)F`, for which the Potency result in experiment [1], in experiment [2], in [4], in experiment [5], in [6] and in [7] was “inactive” in each case. In addition, the Potency entry in [9] is “inactive”. In addition, the compound was classed as inactive in experiment [3], in experiment [8] and in experiment [10].

In the case of `CC/C=C/CCCCCCCCCCOC(C)=O`, the Potency entry in [1], in experiment [2], in experiment [4], in [5], in [6] and in experiment [7] was “inactive” throughout. Also, the Potency entry in [9] is “inactive”. In addition, the compound was classed as inactive in experiment [3], in experiment [8] and in experiment [10].

As for `N[C@H]1C(O)O[C@H](CO)[C@@H](O)[C@@H]1O` (stereo partly drawn), the Potency result in [1], in experiment [2], in experiment [4], in experiment [5], in [7] and in experiment [9] was “inactive” throughout. The call in experiment [3], in experiment [8] and in [10] was inactive. In [6], the Potency was 0.531 µM (active).

For `CCCCCCCCCCCCCC(=O)OCC`, the Potency result in experiment [1], in experiment [2], in experiment [4], in [5], in experiment [6] and in experiment [7] was “inactive” in each case. Further, the Potency entry in [9] was “inactive”. Further, the compound was classed as inactive in experiment [3], in [8] and in experiment [10].

Regarding `CCCC(=O)OC`, the Potency entry in experiment [1], in experiment [2], in experiment [4], in [5], in [6] and in experiment [7] was “inactive” each time. Further, the Potency result in experiment [9] was “inactive”. For the same compound, the call in [3], in experiment [8] and in experiment [10] was inactive.

As for `CCC(C)(C)C`, the Potency result in experiment [1], in experiment [2], in experiment [4], in [5], in [6] and in experiment [7] was “inactive” in each case. Further, in experiment [9], the Potency entry is “inactive”. Besides, the call in experiment [3] and in [8] was inactive.

In the case of `Nc1cc(S(=O)(=O)O)ccc1O`, the Potency entry in experiment [1], in [2], in [4], in experiment [5], in [6] and in experiment [7] was “inactive” throughout. Moreover, the Potency result in [9] was “inactive”. Further, the call in [3], in experiment [8] and in experiment [10] was inactive.
